PubChem BioAssay (NCATS)
Inconclusive results are not listed. Activity calls are given as the source filed them. Calls follow the shape of the dose curve; as a rule, active = well fitted curve in the direction sought with a large enough effect; inconclusive = small, poorly fitted or top-dose-only effect, or another doubt; inactive = no such curve, though single readings can be large; an effect the other way counts as inactive or inconclusive.

Tests used:
[1] = qHTS of pediatric cancer cell lines to identify multiple opportunities for drug repurposing: Primary screen for MG 63 (6-TG R) cells (AID 1347105); settings: MG 63 (6-TG R) viability, CellTiter-Glo, 48 h; series mostly up to 46 µM; also: nearly all actives have a fitted effect of over 50% in size
How it was run: (§1)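 Cells plated at 500-1,000/well in growth medium, compounds added after 5 h. MIPE tested at 11 points (from 0.78 nM), NPC at 8 points (from 0.59 nM). CellTiter-Glo luminescence after 48 h; concentration-response curves from primary screen.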

[2] = qHTS of pediatric cancer cell lines to identify multiple opportunities for drug repurposing: Primary screen for control Hh wild type fibroblast cells (AID 1347106); settings: Hh wild-type fibroblast viability, CellTiter-Glo luminescence, 48 h; series mostly up to 46 µM;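 also: a drop in luminescence marks cytotoxicity and a rise apparent proliferation; nearly all actives have a fitted effect of over 55% in size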
How it was run: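 Viability after 48 h compound treatment at 37C, 500-1,000 cells/well, read as ATP luminescence with CellTiter-Glo. Primary screens used 11-point (MIPE, 0.78 nM-46 µM) or 8-point (NPC, 0.59 nM-46 µM) final concentrations; follow-up screens used 11-point dilutions.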

[3] = qHTS of pediatric cancer cell lines to identify multiple opportunities for drug repurposing: Primary screen for Rh30 cells (AID 1347107); settings: Rh30 rhabdomyosarcoma viability, CellTiter-Glo luminescence, 48 h; series mostly up to 46 µM; also: nearly all actives have a fitted effect of over 75% in size
How it was run: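 Cells (500-1,000/well) rested 5 h, then received compounds for 48 h; metabolically active cells were measured by CellTiter-Glo luminescence. Final concentrations spanned up to 46 µM (MIPE, 11-point) or 0.59 nM-46 µM (NPC, 8-point) in primary screens, 11-point in follow-ups.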

[4] = qHTS of pediatric cancer cell lines to identify multiple opportunities for drug repurposing: Primary screen for Rh41 cells (AID 1347108); settings: Rh41 rhabdomyosarcoma viability, CellTiter-Glo luminescence, 48 h; series mostly up to 46 µM;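 also: luminescence drop marks cytotoxic hits; nearly all actives have a fitted effect of over 70% in size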
How it was run: as §1

Measured: Potency

CC(=O)Nc1ccc(OC[C@](C)(O)C(=O)Nc2ccc([N+](=O)[O-])c(C(F)(F)F)c2)cc1
inactive: all assays above

c1cc2c(cc1[C@H]1OC[C@H]3[C@H]1CO[C@H]3c1ccc3c(c1)OCO3)OCO2
inactive: all assays above

CCOP(=O)(OCC)C(C)NC(=O)N(CCCl)N=O (centres undefined)
inactive: all assays above

CN[C@@H](C)[C@H](O)c1ccccc1
inactive: all assays above

CN(C)[C@@H]1C(=O)C(C(N)=O)=C(O)[C@@]2(O)C(=O)C3=C(O)c4c(O)cccc4[C@@](C)(O)[C@H]3[C@H](O)[C@@H]12
inactive: all assays above

C[C@@H]1[C@H](O)[C@@H](C)C=CC=CCCC=CC=CC=CC=C[C@H](O[C@H]2O[C@@H](C)[C@H](O)[C@@H](N)[C@@H]2O)CC2O[C@](O)(C[C@@H](O)[C@H](O)CC[C@@H](O)C[C@@H](O)C[C@@H](O)CC(=O)O[C@H]1C)C[C@H](O)[C@H]2C(=O)O
inactive: all assays above

O=C(O)C(Cl)Cl
inactive: all assays above

O=C(O)COc1ccccc1
inactive: all assays above

CCOP(=O)(NC(C)C)Oc1ccc(SC)c(C)c1 (centres undefined)
inactive: all assays above

O=[N+]([O-])c1cc([N+](=O)[O-])c2ccccc2c1
inactive: all assays above

CC(O)CN1CCN(CC(=O)[O-])CCN(CC(=O)[O-])CCN(CC(=O)[O-])CC1.[Gd+3] (centres undefined)
inactive: all assays above
